# Reference: PubChem BioAssay AID1159580 (chemical genetic matrix, 2015)
# “And” between values parts separate entries of the source, which are not always exact repeats. Equal values may be shown once. Screen size: about 5,500 compounds; about 2,000 (36%) were called active. Inconclusive results (about 18%) are left out. Some of the results follow. Unmarked numbers belong to inactive results. No stated cut-off is given here; in the data, active means normalized growth mostly below about 0.91 (no sharp cut-off); inconclusive means no clear call, values can overlap the other calls; inactive means mostly above about 0.92.
# Assay: chemical genetic growth profiling, strain panel (AID 1159580);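 further: tested at 20 µM; growth read once vehicle control cultures reached saturation at 30 °C; 1 = growth at the plate median or of vehicle wells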
# Conditions: S. cerevisiae deletion strains, growth OD
structure (smiles),measurement,setting,value
COC(=O)[C@@]1(C)CCC[C@]2(C)c3ccc(O)c(C(C)C)c3CCC12 (stereo not given in full),normalized growth,"locus YAL021C, strain ccr4, stronger effect = lower value",1.08
same,normalized growth,"locus YAL026C, strain drs2, stronger effect = lower value",0.929
same,normalized growth,"locus YAL030W, strain snc1, stronger effect = lower value",0.85 (active)
same,normalized growth,"locus YBL061C, strain skt5, stronger effect = lower value",0.617 (active)
same,normalized growth,"locus YBR009C, strain hhf1, stronger effect = lower value",0.364 (active)
same,normalized growth,"locus YBR021W, strain FUR4, stronger effect = lower value",0.646 (active)
same,normalized growth,"locus YBR023C, strain chs3, stronger effect = lower value",0.793 (active)
same,normalized growth,"locus YBR171W, strain sec66, stronger effect = lower value",0.946
same,normalized growth,"locus YBR229C, strain ROT2, stronger effect = lower value",0.875 (active)
same,normalized growth,"locus YBR231C, strain swc5, stronger effect = lower value",0.705 (active)
same,normalized growth,"locus YBR279W, strain paf1, stronger effect = lower value",0.941
same,normalized growth,"locus YCL011C, strain gbp2, stronger effect = lower value",0.652 (active)
same,normalized growth,"locus YCL016C, strain dcc1, stronger effect = lower value",0.847 (active)
same,normalized growth,"locus YCL029C, strain bik1, stronger effect = lower value",0.804 (active)
same,normalized growth,"locus YCL069W, strain vba3, stronger effect = lower value",0.977
same,normalized growth,"locus YCR088W, strain abp1, stronger effect = lower value",0.971
same,normalized growth,"locus YDL005C, strain med2, stronger effect = lower value",0.944
same,normalized growth,"locus YDL035C, strain GPR1, stronger effect = lower value",0.912
same,normalized growth,"locus YDL040C, strain nat1, stronger effect = lower value",0.928 (active)
same,normalized growth,"locus YDL074C, strain BRE1, stronger effect = lower value",0.174 (active)
same,normalized growth,"locus YDL101C, strain DUN1, stronger effect = lower value",0.894 (active)
same,normalized growth,"locus YDL185W, strain tfp1, stronger effect = lower value",0.956
same,normalized growth,"locus YDL192W, strain arf1, stronger effect = lower value",0.344 (active)
same,normalized growth,"locus YDR001C, strain nth1, stronger effect = lower value",0.978
same,normalized growth,"locus YDR069C, strain doa4, stronger effect = lower value",0.89 (active)
same,normalized growth,"locus YDR101C, strain arx1, stronger effect = lower value",0.782 (active)
same,normalized growth,"locus YDR137W, strain rgp1, stronger effect = lower value",0.134 (active)
same,normalized growth,"locus YDR159W, strain sac3, stronger effect = lower value",0.29 (active)
same,normalized growth,"locus YDR162C, strain NBP2, stronger effect = lower value",0.595 (active)
same,normalized growth,"locus YDR195W, strain ref2",0.189 (active)
same,normalized growth,"locus YDR297W, strain sur2, stronger effect = lower value",0.566 (active)
same,normalized growth,"locus YDR318W, strain mcm21, stronger effect = lower value",0.788 (active)
same,normalized growth,"locus YDR334W, strain swr1, stronger effect = lower value",0.998
same,normalized growth,"locus YDR335W, strain msn5, stronger effect = lower value",0.965
same,normalized growth,"locus YDR388W, stronger effect = lower value",0.942
same,normalized growth,"locus YDR392W, strain spt3, stronger effect = lower value",0.283 (active)
same,normalized growth,"locus YDR502C, strain sam2, stronger effect = lower value",0.773 (active)
same,normalized growth,"locus YEL003W, strain gim4, stronger effect = lower value",0.929
same,normalized growth,"locus YEL037C, strain rad23, stronger effect = lower value",0.988
same,normalized growth,"locus YEL061C, strain CIN8 (second series), stronger effect = lower value",0.981
same,normalized growth,"locus YEL061C, strain CIN8, stronger effect = lower value",0.803 (active)
same,normalized growth,"locus YER015W, strain faa2, stronger effect = lower value",0.793 (active)
same,normalized growth,"locus YER016W, strain bim1, stronger effect = lower value",0.825 (active)
same,normalized growth,"locus YER110C, stronger effect = lower value",1
same,normalized growth,"locus YER111C, strain swi4, stronger effect = lower value",0.995
same,normalized growth,"locus YER155C, strain BEM2 (second series), stronger effect = lower value",0.891
same,normalized growth,"locus YER155C, strain BEM2, stronger effect = lower value",0.128 (active)
same,normalized growth,"locus YER167W, strain BCK2, stronger effect = lower value",0.796 (active)
same,normalized growth,"locus YFR010W, strain ubp6, stronger effect = lower value",0.952
same,normalized growth,"locus YGL078C, strain dbp3, stronger effect = lower value",0.935
same,normalized growth,"locus YGL086W, strain mad1, stronger effect = lower value",0.729 (active)
same,normalized growth,"locus YGL167C, strain pmr1, stronger effect = lower value",0.374 (active)
same,normalized growth,"locus YGL173C, strain kem1, stronger effect = lower value",0.832 (active)
same,normalized growth,"locus YGL227W, strain vid30, stronger effect = lower value",0.97
same,normalized growth,"locus YGL240W, strain doc1, stronger effect = lower value",0.772 (active)
same,normalized growth,"locus YGL248W, strain PDE1, stronger effect = lower value",0.828 (active)
same,normalized growth,"locus YGL253W, strain hxk2, stronger effect = lower value",0.951
same,normalized growth,"locus YGR135W, strain pre9, stronger effect = lower value",0.957
same,normalized growth,"locus YGR252W, strain gcn5, stronger effect = lower value",0.781
same,normalized growth,"locus YHR013C, strain ard1, stronger effect = lower value",1.01
same,normalized growth,"locus YHR027C, strain rpn1, stronger effect = lower value",0.499 (active)
same,normalized growth,"locus YHR030C, strain SLT2, stronger effect = lower value",0.493 (active) and 0.19 (active)
same,normalized growth,"locus YHR079C, strain IRE1 (second series), stronger effect = lower value",0.927
same,normalized growth,"locus YHR079C, strain IRE1, stronger effect = lower value",0.502 (active)
same,normalized growth,"locus YHR094C, strain hxt1, stronger effect = lower value",0.897 (active)
same,normalized growth,"locus YHR129C, strain ARP1, stronger effect = lower value",0.518 (active)
same,normalized growth,"locus YHR142W, strain chs7, stronger effect = lower value",0.875 (active)
same,normalized growth,"locus YHR200W, strain rpn10, stronger effect = lower value",0.871 (active)
same,normalized growth,"locus YIL066C, strain RNR3, stronger effect = lower value",0.65 (active)
same,normalized growth,"locus YIL073C, strain SPO22, stronger effect = lower value",1.07
same,normalized growth,"locus YIL125W, strain kgd1, stronger effect = lower value",0.693 (active)
same,normalized growth,"locus YIR030C, strain dcg1, stronger effect = lower value",0.954
same,normalized growth,"locus YJL092W, strain hpr5, stronger effect = lower value",0.979
same,normalized growth,"locus YJL095W, strain BCK1 (second series), stronger effect = lower value",0.689 (active)
same,normalized growth,"locus YJL095W, strain BCK1, stronger effect = lower value",0.277 (active) and 0.318 (active)
same,normalized growth,"locus YJL115W, strain asf1, stronger effect = lower value",0.976
same,normalized growth,"locus YJL129C, strain trk1, stronger effect = lower value",0.593 (active)
same,normalized growth,"locus YJL134W, strain LCB3, stronger effect = lower value",0.815 (active)
same,normalized growth,"locus YJL154C, strain vps35, stronger effect = lower value",0.981
same,normalized growth,"locus YJL164C, strain tpk1, stronger effect = lower value",0.78 (active)
same,normalized growth,"locus YJL166W, strain qcr8, stronger effect = lower value",0.563 (active)
same,normalized growth,"locus YJL168C, strain set2, stronger effect = lower value",1
same,normalized growth,"locus YJL187C, strain SWE1 (second series), stronger effect = lower value",0.638 (active)
same,normalized growth,"locus YJL187C, strain SWE1, stronger effect = lower value",0.73 (active)
same,normalized growth,"locus YJR043C, strain POL32, stronger effect = lower value",0.955
